Measurements reported in PubChem BioAssay AID1159580 (chemical genetic matrix, 2015).
Screen size: about 5,500 compounds; about 2,000 (36%) were called active. Another 18% or so got no clear call; they are omitted. Rule as the data show it: active = normalized growth mostly below about 0.91 (no sharp cut-off); inconclusive = no clear call, values can overlap the other calls; inactive = mostly above about 0.92. This is one part of the list.

Experiment: chemical genetic growth profiling, strain panel (AID 1159580);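 also: tested at 20 µM; growth read once vehicle control cultures reached saturation at 30 °C; 1 = growth at the plate median or of vehicle wells; lower values mean less growth of the strain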
Details: S. cerevisiae deletion strains, growth OD

Measured: normalized growth

COc1cc(O)c2c(=O)c(O)c(-c3ccc(O)c(O)c3)oc2c1
active: locus YAL021C, strain ccr4, stronger effect = lower value 0.466 | locus YAL026C, strain drs2, stronger effect = lower value 0.678 | locus YAL030W, strain snc1, stronger effect = lower value 0.886 | locus YBL061C, strain skt5, stronger effect = lower value 0.794 | locus YBR009C, strain hhf1, stronger effect = lower value 0.773 | locus YBR023C, strain chs3, stronger effect = lower value 0.693 | locus YBR231C, strain swc5, stronger effect = lower value 0.72 | locus YBR279W, strain paf1, stronger effect = lower value 0.829 | locus YCL011C, strain gbp2, stronger effect = lower value 0.803 | locus YCL016C, strain dcc1, stronger effect = lower value 0.865 | locus YCL069W, strain vba3, stronger effect = lower value 0.846 | locus YCR088W, strain abp1, stronger effect = lower value 0.912 | locus YDR069C, strain doa4, stronger effect = lower value 0.467 | locus YDR137W, strain rgp1, stronger effect = lower value 0.659 | locus YDR297W, strain sur2, stronger effect = lower value 0.787 | locus YDR334W, strain swr1, stronger effect = lower value 0.755 | locus YDR335W, strain msn5, stronger effect = lower value 0.761 | locus YEL003W, strain gim4, stronger effect = lower value 0.795 | locus YEL037C, strain rad23, stronger effect = lower value 0.823 | locus YEL061C, strain CIN8 (second series), stronger effect = lower value 0.907 | locus YER015W, strain faa2, stronger effect = lower value 0.66 | locus YER016W, strain bim1, stronger effect = lower value 0.895 | locus YER111C, strain swi4, stronger effect = lower value 0.793 | locus YER155C, strain BEM2 (second series), stronger effect = lower value 0.789 | locus YFR010W, strain ubp6, stronger effect = lower value 0.736 | locus YGL173C, strain kem1, stronger effect = lower value 0.657 | locus YGL253W, strain hxk2, stronger effect = lower value 0.693 | locus YHR013C, strain ard1, stronger effect = lower value 0.808 | locus YHR027C, strain rpn1, stronger effect = lower value 0.549 | locus YHR129C, strain ARP1, stronger effect = lower value 0.875 | locus YHR142W, strain chs7, stronger effect = lower value 0.622 | locus YJL092W, strain hpr5, stronger effect = lower value 0.885 | locus YJL095W, strain BCK1 (second series), stronger effect = lower value 0.746 | locus YJL129C, strain trk1, stronger effect = lower value 0.867 | locus YJL164C, strain tpk1, stronger effect = lower value 0.723 | locus YJL166W, strain qcr8, stronger effect = lower value 0.819 | locus YJL187C, strain SWE1 (second series), stronger effect = lower value 0.776
inactive: locus YAL013W, strain DEP1, stronger effect = lower value 0.998 | locus YBR021W, strain FUR4, stronger effect = lower value 1.01 | locus YBR171W, strain sec66, stronger effect = lower value 0.932 | locus YBR229C, strain ROT2, stronger effect = lower value 0.987 | locus YCL029C, strain bik1, stronger effect = lower value 1.01 | locus YDL005C, strain med2, stronger effect = lower value 1 | locus YDL035C, strain GPR1, stronger effect = lower value 0.931 | locus YDL040C, strain nat1, stronger effect = lower value 0.988 | locus YDL074C, strain BRE1, stronger effect = lower value 0.822 | locus YDL101C, strain DUN1, stronger effect = lower value 0.911 | locus YDL185W, strain tfp1, stronger effect = lower value 0.995 | locus YDL192W, strain arf1, stronger effect = lower value 0.986 | locus YDR001C, strain nth1, stronger effect = lower value 0.954 | locus YDR101C, strain arx1, stronger effect = lower value 0.992 | locus YDR159W, strain sac3, stronger effect = lower value 0.891 | locus YDR162C, strain NBP2, stronger effect = lower value 0.948 | locus YDR195W, strain ref2 1.02 | locus YDR318W, strain mcm21, stronger effect = lower value 0.986 | locus YDR388W, stronger effect = lower value 1.01 | locus YDR392W, strain spt3, stronger effect = lower value 0.838 | locus YDR502C, strain sam2, stronger effect = lower value 0.981 | locus YEL061C, strain CIN8, stronger effect = lower value 0.966 | locus YER110C, stronger effect = lower value 1.03 | locus YER155C, strain BEM2, stronger effect = lower value 1.01 | locus YER167W, strain BCK2, stronger effect = lower value 1.02 | locus YGL078C, strain dbp3, stronger effect = lower value 1.01 | locus YGL086W, strain mad1, stronger effect = lower value 0.933 | locus YGL167C, strain pmr1, stronger effect = lower value 0.949 | locus YGL227W, strain vid30, stronger effect = lower value 1.01 | locus YGL240W, strain doc1, stronger effect = lower value 0.961 | locus YGL248W, strain PDE1, stronger effect = lower value 0.915 | locus YGR135W, strain pre9, stronger effect = lower value 0.984 | locus YGR252W, strain gcn5, stronger effect = lower value 1.03 | locus YHR030C, strain SLT2, stronger effect = lower value 0.971 | locus YHR079C, strain IRE1 (second series), stronger effect = lower value 1.02 | locus YHR094C, strain hxt1, stronger effect = lower value 1.02 | locus YHR200W, strain rpn10, stronger effect = lower value 0.997 | locus YIL066C, strain RNR3, stronger effect = lower value 0.974 | locus YIL073C, strain SPO22, stronger effect = lower value 0.925 | locus YIL125W, strain kgd1, stronger effect = lower value 0.981 | locus YIR030C, strain dcg1, stronger effect = lower value 1.01 | locus YJL095W, strain BCK1, stronger effect = lower value 0.822 | locus YJL115W, strain asf1, stronger effect = lower value 0.968 | locus YJL134W, strain LCB3, stronger effect = lower value 0.986 | locus YJL154C, strain vps35, stronger effect = lower value 0.957 | locus YJL168C, strain set2, stronger effect = lower value 1.03 | locus YJR043C, strain POL32, stronger effect = lower value 0.896
